From PubChem
HT1080 IDH1KD tx = kills HT-1080 cells with IDH1 knockdown. 2% of 360,000 active. HT-1080 IDH1 knockdown viability, ATP luminescence, 48 h. Potency, µM (doses to about 46.1 µM), for inactives: at the highest dose activity, negative = toxicity, actives largely listed as cytotoxic;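 further: potency means the concentration at half of the fitted maximal effect; 0% = DMSO wells and -100% = cell-free medium wells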
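Knockdown cells (IDH1KD HT-1080) received compounds 2 h after plating at 750 cells/well and were kept 48 h at 37 °C in 5% FBS RPMI. A CellTiter-Glo luminescence read gave % activity for curve fitting.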
TDP1 cell CPT = DT40-hTDP1 cell growth loss with CPT; chicken DT40 Tdp1-/-;hTDP1 cells + 20 nM CPT, ATP luminescence, 48 h; Potency, µM (doses to about 46.2 µM), without a hit: top-dose activity change, negative = growth inhibition, usual class: inhibitors; 12% of 420,000 active; AID 686979; further: potency means the concentration at half of the fitted maximal effect; nearly all actives have a fitted effect of over 55% in size
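Chicken DT40 Tdp1-/- cells stably complemented with human TDP1 were seeded at 400 cells/well in medium containing 20 nM camptothecin, exposed to pin-transferred compounds, and grown at 37 °C for at least 48 hr. Viability was read as ATP luminescence.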
IL-1B inflam inh = blocks inflammasome-driven IL-1 beta release; 4.7% of 360,000 active; THP-1 LPS/ATP IL-1B secretion, AlphaLISA, 16 h; stronger effect = lower value; activity change, % at 57.5 µM; in the data active means activity change below about -50%; inconclusive means mostly about -30% to -49%
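Secreted IL-1B measured by AlphaLISA bead assay after 16 h compound exposure of THP-1 cells; compounds (final up to 57.5 uM) added 1 h before LPS (250 ng/mL) and ATP (1.25 mM) stimulation; lower signal means less secretion.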
ELG1 repair inh = inhibitors of ELG1-dependent DNA repair in HEK293T cells; HEK293T ELG1-luciferase reporter, luminescence, 16 h; DNA damage induced by 5-fluorouridine; Potency, µM (titrated, usually from 46.1 µM), inactives show at the highest dose activity change, negative = inhibition, most hits filed as inhibitors; 2.3% of 330,000 active; further: potency means the concentration at half of the fitted maximal effect; nearly all actives have a fitted effect of over 55% in size
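5-Fluorouridine DNA damage + compound/DMSO, 2,000 cells/well, 16 h, 37 °C/5% CO2. ONE-Glo, 30 min RT, luminescence. Readout = decrease in reporter signal.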
HT1080NT lethal = kills 2HG-producing HT-1080-NT fibrosarcoma cells. AID 686970. Potency, µM (doses to about 46.1 µM), for the others: at the top dose activity, negative = less viability, usual class: cytotoxic. HT-1080-NT fibrosarcoma viability, CellTiter-Glo ATP luminescence, 48 h. 1.6% of 360,000 active;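 further: NT is the 2HG producing partner of a matched IDH1 knockdown line; potency means the concentration at half of the fitted maximal effect; 0% = DMSO-treated cells and -100% = media-only wells without cells; nearly all actives have a fitted effect of over 55% in size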
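Fibrosarcoma NT cells, 750 per well in 5% FBS RPMI, were exposed to compound for 48 hours. Viability: CellTiter-Glo luminescence.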
TDP1 cell noCPT = qHTS for Inhibitors of human tyrosyl-DNA phosphodiesterase 1 (TDP1): qHTS in cells in absence of CPT | DT40 Tdp1-/- hTDP1 cells, no CPT, ATP luminescence, 48 h | AID 686978, 2013 | Potency, µM (titrated, usually from 46.2 µM), for inactives: at the highest dose activity change, negative = growth inhibition, usual class: inhibitors | 15% of 420,000 active; further: potency means the concentration at half of the fitted maximal effect; nearly all actives have a fitted effect of over 55% in size
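No-CPT arm: Tdp1-/-;hTDP1 DT40 cells (400/well) plus compounds, incubated ≥48 hr at 37 °C. Readout CellTiter-Glo luminescence.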
An asterisk follows results filed as active; ? = inconclusive; / = no result given. Rows were chosen to be rich in hits. Some 19% of all compounds tested hit in one or more screens of this group. Unless noted, the call rests on the fitted dose curve; in most records, active means well fitted curve in the direction sought with a large enough effect; inconclusive means small, poorly fitted or top-dose-only effect, or another doubt; inactive means no such curve, though single readings can be large; an effect the other way counts as inactive or inconclusive. Unless noted, on the % scale 0 is the no-effect control and ±100 the full control effect.

SMILES	HT1080 IDH1KD tx	TDP1 cell CPT	IL-1B inflam inh	ELG1 repair inh	HT1080NT lethal	TDP1 cell noCPT
COc1ccc(-c2cc3ncc(C(C)=O)c(C)n3n2)cc1	-1.2%	-3.5%	-14.4	?	-3.9%	-12.0%
COc1cccc(C2(c3cccc(OC)c3)CC2C(=O)Nc2ccc(F)cc2)c1 (stereo not drawn)	10.8%	0.7%	4.4	-4.6%	5.7%	-25.3%
COc1cc(/C=C2\SC(=O)N(CCNC(=O)c3sc4cc(F)ccc4c3Cl)C2=O)cc(OC)c1OC	-14.7%	-29.9%	53.1	?	0.7%	?
Clc1ccc(Cn2cc3c(n2)-c2cc4ccccc4n2C3)cc1	/	?	/	/	/	12.6µM*
NC(=S)N/N=C/c1cc([N+](=O)[O-])ccc1Cl	4.2%	-6.4%	-24.5	-10.2%	3.6%	-15.9%
CC1(C)Cc2c(sc(NC(=O)C(=O)N3CCCCC3)c2C(N)=O)CO1	11.5%	-26.3%	7.9	27.0%	13.4%	18.9%
CCOC(=O)c1cccc(NS(=O)(=O)c2c(C)nc3sc(C)cn3c2=O)c1	/	13µM*	/	/	/	23.1µM*
Cc1ccc(CC2(OCCN(C)C)CCC(C(C)(C)C)CC2)cc1 (stereo not drawn)	-2.2%	18.4µM*	-99.5*	/	-6.2%	14.6µM*
COc1ccc(N2CCN(C(=O)c3ccc(C)c(Cl)c3)CC2)cc1	13.0%	?	-9.0	/	0.0%	18.4µM*
CCC(=O)Nc1cccc(-n2nnnc2SCC(=O)NCc2ccco2)c1	8.3%	-18.6%	6.7	7.4%	6.7%	-5.5%
Cc1cccc(NC(=O)c2c(N)sc3c2CCC(C)C3)c1 (stereo not drawn)	/	?	/	/	/	-54.7%
CC(=O)N1c2ccc(S(=O)(=O)N3CCC(C(=O)Nc4ccc(C)cn4)CC3)cc2CC1C (stereo not drawn)	-9.3%	?	-18.9	?	-5.1%	?
CN(Cc1ccccc1)C(=O)c1csc(COCCO)n1	20.9%	-7.7%	0.0	/	?	-9.6%
Cc1sc2ccccc2[n+]1Cc1ccccc1	/	0.794µM*	/	/	/	1.12µM*
COc1ccc(C)cc1NC(=O)Cn1cc(S(=O)(=O)N2CCC(C)CC2)c2ccccc2c1=O	/	-19.7%	/	/	/	?
C[n+]1cccc2ccc3c(c21)OC(N)=C(C#N)C3c1ccccc1 (stereo not drawn)	?	24.8%	/	?	?	?
CC(C)(C)C1CCc2c(sc(NC(=O)CCC(=O)O)c2C(=O)Nc2ccccc2C(F)(F)F)C1 (stereo not drawn)	/	16.4µM*	/	/	/	20.6µM*
CCCCCCCCCOC(=O)C[n+]1csc(CCO)c1C	0.4%	?	-18.9	7.8%	4.3%	10.3µM*
Cc1cc(C)c(S(=O)(=O)N2CCCC(C(=O)NCc3cccnc3)C2)c(C)c1 (stereo not drawn)	-12.7%	16.4µM*	3.6	?	-4.7%	20.6µM*
Cc1ccc(C)c(NC(=O)Cn2nnc(C(=O)NCc3ccco3)c2N)c1	?	1.3µM*	12.6	5.8%	?	1.16µM*
CCOC(=O)c1cc(-c2ccccc2)n(CCC(=O)O)c1C	0.0%	-26.4%	3.8	-7.7%	-2.8%	-21.3%
O=C(NC(=S)Nc1ccccc1N1CCOCC1)c1ccc(-c2cc(Cl)ccc2Cl)o1	5.6%	?	12.8	-19.6%	5.2%	23.1µM*
Clc1ccc2nc[nH]c2c1	/	-17.6%	/	/	/	-18.3%
CS(=O)(=O)N1CCC(C(=O)NCc2ccc(Cl)cc2Cl)CC1	0.9%	2.1%	7.5	-1.9%	-1.4%	2.2%
Cc1ccc2occ(-c3cc(-c4ccc(Cl)cc4)nc4c3COc3ccccc3-4)c(=O)c2c1	/	-0.2%	/	/	/	1.0%
SMILES	HT1080 IDH1KD tx	TDP1 cell CPT	IL-1B inflam inh	ELG1 repair inh	HT1080NT lethal	TDP1 cell noCPT
COCC(=O)Nc1cc(C(=O)N2CCc3sccc3C2)c2c(c1)nc(-c1ccncc1)n2C	/	2.7%	/	/	/	-0.8%
CN(C)C(=O)c1ccc(S(=O)(=O)NCc2ccccc2Cl)s1	/	?	/	/	/	-28.2%
NS(=O)(=O)c1ccc(CCNC(=O)c2cccc(S(=O)(=O)N3CCc4ccccc43)c2)cc1	-15.5%	?	7.4	/	-5.1%	?
Cn1c(CSCc2ccc(F)cc2)nnc1SCC(=O)Nc1nccs1	-1.8%	10.3µM*	14.4	16.4µM*	-27.2%	13µM*
CCc1cccc(NC(=O)Cc2ccc(OC)c(OC)c2)c1	-10.4%	?	-5.8	10.2%	-9.9%	13µM*
COc1ccc(Cl)cc1NC(=O)C1CCCN(c2ncnc3onc(C)c23)C1 (stereo not drawn)	/	18.4µM*	/	/	/	23.1µM*
CO/N=C(\C(=O)N[C@@H]1C(=O)N2C(C(=O)OCOC(=O)C(C)(C)C)=C(/C=C\c3scnc3C)CS[C@H]12)c1csc(N)n1	/	-8.2%	/	/	/	-17.2%
CN1CCc2cc(O)c(O)cc2C(c2ccccc2)C1 (stereo not drawn)	-1.6%	-12.3%	-21.9	15.9%	11.1%	?
O=C1NC[C@@H](CCCCN2C[C@H](Cc3ccc(O)cc3)N(CCc3ccccc3)C(=O)C2=O)N(Cc2ccccc2)C1=O	25.2%	8.8%	-4.7	/	20.9%	-20.4%
CC1CCc2c(sc(NC(=O)c3ccccc3)c2C(=O)Nc2ccccc2)C1 (stereo not drawn)	/	9.2µM*	/	/	/	20.6µM*
COc1ccc(N(Cc2ccco2)C(=O)c2ccccc2F)cc1OC	-1.7%	?	-5.5	-29.2%	3.8%	?
COc1ccccc1N1CCN(C(=O)c2cccc3c(=O)c(C)c(-c4ccccc4)oc23)CC1	-21.3%	?	1.0	20.6µM*	-19.6%	?
CCOC(=O)c1c(NC(=O)C(C)N2CCN(S(=O)(=O)c3cccs3)CC2)sc2c1CCC(C)C2 (stereo not drawn)	11.0%	8.2µM*	2.1	?	10.1%	5.8µM*
CCCCn1c(SCc2cccnc2)nc2c1c(=O)n(C)c(=O)n2C	1.6%	13µM*	11.8	0.6%	12.4%	16.4µM*
FC(F)(F)c1nc2ccccc2n2c(-c3c(Cl)cccc3Cl)nnc12	-5.3%	25.9µM*	18.2	4.4%	-9.5%	20.6µM*
